# Reference: PubChem BioAssay AID1159606 (Sanford-Burnham Center for Chemical Genomics, 2016)
# Screen size: about 360,000 compounds; about 7,300 (2%) were called active. No stated cut-off is given here; in the data, active means inhibition above about 50%; inactive means the rest. The list comes from a sample in which actives are over-represented; it also holds similar structures and randomly drawn compounds.
# Test: blockers of TWEAK-induced Fn14 reporter activity – luciferase reporter cells, uHTS, primary screen (AID 1159606)
# Conditions: TWEAK-stimulated Fn14 reporter cells, luciferase luminescence, 8 h; at 10 µM; stronger effect = higher value
row,SMILES,inhibition
1,CC(=O)N1Cc2cc(C(=O)NCc3cccc(F)c3)nc(-c3cccc(C4=CCCC4)c3)c2[C@H]1CCO,-25.9% (inactive)
2,COc1ccc(N(CCC(=O)NCCc2ccccc2)S(=O)(=O)c2ccc(C)cc2C)cc1,-9.44% (inactive)
3,CCOC(=O)c1c(-c2ccccc2)oc2cc(Br)c(O)c(C=O)c12,97.5% (active)
4,COC(=O)c1cc(NC(=O)Cc2ccccc2[N+](=O)[O-])ccc1Cl,-1.56% (inactive)
5,Clc1ccc2nc(-c3ccccc3)nc(C(Cl)Cl)c2c1,54.4% (active)
6,COc1cc(C(F)(F)F)nc2c(Br)c(C(C)(C)C)nn12,15.2% (inactive)
7,CSc1ncnc2c1ncn2CCCNCC1CCCCC1,-1.18% (inactive)
8,COC1=CC(=O)OC(C)(c2ccccc2)C1 (centres undefined),20.1% (inactive)
9,COC(=O)[C@@]1(Cc2ccc(F)cc2)[C@H]2c3cc(C(=O)N(C)C)n(CCc4c[nH]c5ccc(OC)cc45)c3C[C@H]2CN1C(=O)c1ccccc1,34.5% (inactive)
10,COC(=O)[C@@]1(Cc2ccc(F)cc2)[C@H]2c3cc(C(=O)N4CCCC4)n(Cc4ccc(OC(F)(F)F)cc4)c3C[C@H]2CN1C(=O)c1ccccc1,18.4% (inactive)
11,CCOC(=O)C1CCCCN1Cc1ccc(OC)c(OC)c1OC (centres undefined),-2.28% (inactive)
12,O=C(CCCC(=O)N(CC(=O)NC1CCCC1)Cc1ccccc1Cl)Nc1ccccn1,5.53% (inactive)
13,CCOC(=O)c1sc2nc(C)nc(Nc3ccc(OC)c(OC)c3)c2c1C,10.5% (inactive)
14,CNc1cncc(-c2ccc(NS(C)(=O)=O)cc2)n1,34.6% (inactive)
15,COc1ccc(Nc2cc(=O)oc3ccccc23)cc1,12.8% (inactive)
16,O=C(Nc1ccccc1)N1CCN(C2c3ccccc3-c3ccccc32)CC1,-2.27% (inactive)
17,CC(=O)c1cccc(-c2cnc3c(NC=O)cc(-c4cccc(C(=O)N(C)C)c4)cn23)c1,6.56% (inactive)
18,C=CCSc1nnc2c(n1)-c1cccc3cccc-2c13,-43.7% (inactive)
19,Cc1nn(Cc2ccc(F)cc2)c(C)c1NC(=O)c1noc2c1CCc1ccccc1-2,60.1% (active)
20,COc1cc2c(=O)n(C)c3ccccc3c2cc1OC,-37.3% (inactive)
21,Oc1cccc2ccc(/C=C/c3ccc(Br)s3)nc12,57.6% (active)
22,COC(=O)c1ccc(Nc2ncnc3sccc23)cc1,-10.3% (inactive)
23,OCCCNc1nccc(-c2cc(Nc3cccc(Cl)c3)ncn2)n1,97.3% (active)
24,COc1ccc(NC(=O)CN(C)C(=O)Cc2coc3cc(C)c(C)cc23)cc1,-4.06% (inactive)

row,SMILES,inhibition
1,CCOC(=O)[C@]12CCCC=C1N(Cc1ccc(Cl)cc1Cl)C(=O)[C@H](CC(=O)N1CCCCC1)C2,7.58% (inactive)
2,CCN(CC)S(=O)(=O)c1ccc(C(=O)N2CCN(C3=NS(=O)(=O)c4ccccc43)CC2)cc1,-0.95% (inactive)
3,Cc1ccc(C)c(N2CCN(C(=O)CCCCCn3c(=S)[nH]c4ccc(N5CCOCC5)cc4c3=O)CC2)c1,88.1% (active)
4,COc1ccccc1/C=C/C(=O)NC1CC2CCC1C2 (centres undefined),-13.3% (inactive)
5,CC1Cc2ccccc2N1S(=O)(=O)c1c(N)n(C)c(=O)n(C)c1=O (centres undefined),-4.11% (inactive)
6,O=C(Nc1ccccc1Cl)O/N=C(/c1ccccc1)c1ccccn1,60.2% (active)
7,C=CCOC(=O)C1=C(C)NC(C)=C(C(=O)OCC=C)C1c1cccs1,20.3% (inactive)
8,O=c1cc(CO)oc(C(Nc2cccc(C(F)(F)F)c2)c2ccccn2)c1O (centres undefined),-5.67% (inactive)
9,COc1ccc(C(=O)Nc2ccccc2C(=O)N/N=C/c2ccc(O)c(OC)c2)cc1,103% (active)
10,CCCS(=O)(=O)Nc1ccc(-c2cn3c(n2)SCC3)cc1,-17.6% (inactive)
11,O=C(COC(=O)c1ccc(O)cc1O)c1ccc2c(c1)OCCO2,-18.5% (inactive)
12,N#Cc1ccsc1NC(=O)CN1CCCCC1,-0.37% (inactive)
13,CC(=O)Nc1ccc(NC(=O)COC(=O)c2ccccc2C(=O)c2ccccc2)cc1,16.1% (inactive)
14,CCOC(=O)C(C)n1nc(-c2ccccc2)c2ccccc2c1=O (centres undefined),7.15% (inactive)
15,COc1ccc(-n2nnnc2SCC(=O)NCc2cccs2)cc1,-2.38% (inactive)
16,CCN(c1ccccc1)S(=O)(=O)c1cc2c(cc1C)n(C)c(=O)c(=O)n2C,-4.66% (inactive)
17,CC(NC(=O)CCCC1CCCCC1)c1ccc(S(N)(=O)=O)cc1 (centres undefined),11.9% (inactive)
18,Cc1cccc(N=C2SC(C)CN2C(=O)CN2C(=O)NC3(CCCC3)C2=O)c1 (centres undefined),5.82% (inactive)
19,O=[N+]([O-])c1ccc(S(=O)(=O)Nc2cccc(-c3ccc(N4CCCC4)nn3)c2)cc1,-10.7% (inactive)
20,COc1ccc(-c2cc(C(F)(F)F)nc(S(C)(=O)=O)n2)cc1OC,76.2% (active)
21,O=C(Nc1nc(-c2ccc3c(c2)OCO3)cs1)c1ccncc1,57.8% (active)
22,COC(=O)N(C)C[C@@H]1OCc2cnnn2CCCC(=O)N([C@@H](C)CO)C[C@@H]1C,19.1% (inactive)
23,Cc1ccc(NC(=O)c2cccc(S(=O)(=O)N3CCCc4ccccc43)c2)nc1,58.7% (active)
24,Cc1cccc(CN2CCN(C3CN(Cc4cn(Cc5ccccc5F)nn4)S(=O)(=O)C3)CC2)c1 (centres undefined),-19.2% (inactive)

row,SMILES,inhibition
1,Cc1cccc(NC(=O)c2ccc(S(=O)(=O)N(C)c3ccccc3)cc2)n1,31.6% (inactive)
2,COc1ccccc1OCc1nc2ccccc2s1,72.9% (active)
3,COc1ccc(C2=Nc3cc(C)ccc3OC2)cc1,27.9% (inactive)
4,CN(C(=O)Nc1ccc(Cl)cc1)n1cnc2ccccc2c1=O,1.4% (inactive)
5,Cc1ccc(C2=NN(C(=O)COc3ncnc4ccccc34)C(c3ccco3)C2)cc1 (centres undefined),-54.3% (inactive)
6,Nc1nc(SCC(=O)N2CCN(S(=O)(=O)c3ccc(Cl)cc3)CC2)n[nH]1,4.55% (inactive)
7,O=[N+]([O-])c1cc2ccccc2nc1-c1ccccc1,-7.41% (inactive)
8,Cc1nc2nc(SCC(=O)c3ccccc3)[nH]c2cc1Br,-4.34% (inactive)
9,COc1cc(C)c(CN2CCN(C(=O)CCC(=O)c3ccc(C)s3)CC2)cc1OC,11.6% (inactive)
10,CC(C)C(=O)N1CCC2(CC1)Oc1ccc(F)cc1C(=O)C21CC(c2ccccc2)=NO1 (centres undefined),-32.9% (inactive)
11,COc1cccc2cc(C(N)=O)/c(=N\NC(=O)c3ccccc3)oc12,91.4% (active)
12,NC(=O)c1nnsc1-c1ccc(-c2snnc2C(N)=O)cc1,16.3% (inactive)
13,CCOC(=O)C1=C(CSc2nccn2C)NC(=O)NC1c1ccc(OC)cc1 (centres undefined),-0.26% (inactive)
14,CCCCn1c(O)c(N=NC(=O)Cn2c(C(F)(F)F)nc3ccccc32)c2ccccc21,-12.1% (inactive)
15,CC(=O)c1c(C)[nH]c(C(=O)OCC(=O)Nc2c(C)cccc2C)c1C,12.5% (inactive)
16,CC(=O)Nc1ccc(S(=O)(=O)Nc2ccc(N3CCCCC3)cc2)cc1,84.7% (active)
17,Cc1cccc(-n2c(SCC(N)=O)nc3c(c2=O)C2(CCCCC2)Cc2ccccc2-3)c1,54% (active)
18,COC(=O)CNC(=O)c1ccc2c(c1)S(=O)(=O)c1ccccc1C2=O,65.4% (active)
19,O=c1[nH][nH]c2c1[C@H](c1ccc(Cl)cc1)O[C@H](CCc1ccccc1)C2,9.82% (inactive)
20,C#CCNc1ccc(C(=O)OCC)cc1,-3.49% (inactive)
21,O=C1OCCOC2CCCc3oc(-c4ccccc4)c1c32 (centres undefined),16.6% (inactive)
22,O=C(Nc1ccc(Cl)cn1)c1cnn2cccnc12,5.94% (inactive)
23,N#CCSc1nc(-c2ccccc2)nc2ccc(F)cc12,85.4% (active)
24,CCOCCCN(C)C1CCN(C(=O)c2oc3ccccc3c2NC(=O)COc2cccc(C)c2)CC1,-4.99% (inactive)

row,SMILES,inhibition
1,Cc1nc2nc3c(cn2n1)C(=O)CC(c1ccccc1)C3 (centres undefined),8.49% (inactive)
2,COc1ccc(/C=C2/SC(=O)N(CCCCCC(=O)Nc3ccccc3C(=O)O)C2=S)cc1,40.8% (inactive)
3,CN1CCN(S(=O)(=O)c2cccc(C(=O)Nc3cccc(S(N)(=O)=O)c3)c2)CC1,14.8% (inactive)
4,Cc1ccc(S(=O)(=O)N2[C@@H](c3cccc4ccccc34)C(C(=O)O)=C[C@H]2C(C)(C)C)cc1,14.3% (inactive)
5,CC(C)=CCN1CCN(Cc2ccc(Oc3ncccn3)cc2)CC1CCO (centres undefined),14.3% (inactive)
6,CC(C(=O)NCC1CCCCC1)N(C)Cc1cccc(Cl)c1 (centres undefined),-0.37% (inactive)
7,O=C(Nc1ccc(Cl)cc1)/C(=C1\CCCN1)[N+](=O)[O-],-36.6% (inactive)
8,Cc1ccc(NC(=O)N2CCSc3ccccc32)cc1,-12.4% (inactive)
9,Oc1c(CN2CCOCC2)ccc(CN2CCOCC2)c1O,2.4% (inactive)
10,COc1ccc2nc(-c3ccccn3)ccc2c1,61.3% (active)
11,COCCCNC(=O)CCc1nc2cccnc2n1Cc1ccc(OC)cc1,16.3% (inactive)
12,CC1(C(=O)O)CCCN(C(=O)/C=C/c2ccccc2)C1 (centres undefined),3.38% (inactive)
13,O=C(NCc1cccc(C(F)(F)F)c1)c1cccc(S(=O)(=O)N2CCN(Cc3ccccc3)CC2)c1,15.4% (inactive)
14,COc1ccccc1-n1c(SCC(=O)Nc2ccc(Cl)cc2)nc(O)c(Cc2ccccc2)c1=O,-7.18% (inactive)
15,CCC(=O)N1Cc2cc(C(=O)NCc3cccc(F)c3)nc(-c3cccc(C4=CCCC4)c3)c2[C@H]1CCO,-7.06% (inactive)
16,COC(=O)c1ccc2nc(-c3ccccc3)c(Cc3ccc(OC)cc3C)n2c1,-3.6% (inactive)
17,COc1ccc(S(=O)(=O)N2CCCCC2)cc1NC(=O)c1cc([N+](=O)[O-])ccc1N1CCOCC1,0.95% (inactive)
18,CC(C)(O)C1=C[N+](=O)CC=C1,13.1% (inactive)
19,C[C@H](CO)N1C[C@H](C)[C@H](CN(C)C(=O)Nc2ccc3c(c2)OCO3)Oc2ncc(Br)cc2C1=O,-2.28% (inactive)
20,COc1ccccc1NC(=O)Nc1nnc(Cc2ccc(F)cc2)s1,-26.6% (inactive)
21,COc1ccc(Nc2cc(Sc3ccc(OC)cc3)ncn2)cc1,69.9% (active)
22,CC(C)C[C@@H]1COc2cc(N3CCC[C@@H]3CO)ccc2S(=O)(=O)N1,15.8% (inactive)
